RORgamma inh = qHTS for inhibitors of ROR gamma transcriptional activity. AID 2551, 2010. Potency, µM (series often up to 53.6 µM), for the others: top-dose activity change, negative = inhibition, most hits filed as inhibitors. Drosophila S2 Gal4-RORgamma UAS-luciferase reporter, 20 h. Nuclear receptor ROR-gamma (Mus musculus), P51450. actives 5.4% (n = 310,000); also: nearly all actives have a fitted effect of over 60% in size
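A Gal4/UAS one-hybrid system in insect cells: metallothionein-promoter Gal4–ROR gamma fusion plus Photinus luciferase reporter. Copper sulfate 700 uM final, 20 hr ambient incubation, luminescent detection after 10 min with reagent.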
TDP1 cell noCPT = qHTS for Inhibitors of human tyrosyl-DNA phosphodiesterase 1 (TDP1): qHTS in cells in absence of CPT. Potency, µM (doses to about 46.2 µM), inactives show at the top dose activity change, negative = growth inhibition, usual class: inhibitors. AID 686978, 2013. actives 15% (n = 420,000). DT40 Tdp1-/- hTDP1 cells, no CPT, ATP luminescence, 48 h; also: nearly all actives have a fitted effect of over 55% in size
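DT40 Tdp1-/-;hTDP1 cells, no CPT (DMSO vehicle only), 400 cells/well; compounds pin-transferred; ≥48 hr, 37 °C; CellTiter-Glo 30 min RT dark, luminescence read.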
TDP1 cell CPT = qHTS for Inhibitors of human tyrosyl-DNA phosphodiesterase 1 (TDP1): qHTS in cells in presence of CPT | chicken DT40 Tdp1-/-;hTDP1 cells + 20 nM CPT, ATP luminescence, 48 h | Potency, µM (doses to about 46.2 µM), for inactives: at the highest dose activity change, negative = growth inhibition, most hits filed as inhibitors | actives 12% (n = 420,000) | AID 686979, 2013; also: nearly all actives have a fitted effect of over 55% in size
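Chicken DT40 Tdp1-/- cells complemented with human TDP1, 400 cells/well, exposed to compounds plus 20 nM camptothecin for at least 48 h at 37 C; viability read as ATP content by CellTiter-Glo luminescence.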
VP16 counter = VP16 counterscreen qHTS for inhibitors of ROR gamma transcriptional activity. Drosophila S2 Gal4-VP16 UAS-luciferase, luminescence, 20 h. Potency, µM (highest dose often 53.6 µM), inactives show at the highest dose activity, negative = inhibition, most hits filed as inhibitors. actives 3.5% (n = 310,000). AID 2546, 2010;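 also: Gal4-VP16 expression switched on by copper sulfate through the metallothionein promoter; nearly all actives have a fitted effect of over 50% in size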
ELG1 repair inh = qHTS screen for small molecules that inhibit ELG1-dependent DNA repair in human embryonic kidney (HEK293T) cells expressing luciferase-tagged ELG1. HEK293T ELG1-luciferase reporter, luminescence, 16 h; DNA damage induced by 5-fluorouridine. Potency, µM (doses to about 46.1 µM), for the others: at the top dose activity change, negative = inhibition, most hits filed as inhibitors. actives 2.3% (n = 330,000). AID 504467, 2011; also: nearly all actives have a fitted effect of over 55% in size
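Quantitative HTS, concentration-response format. 2,000 cells/well co-treated with 5-fluorouridine and compound, 16 hr in 5% CO2 at 37 °C; ONE-Glo luminescence read after 30 min.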
12-LOX inh = Primary qHTS assay for inhibitors of human arachidonate 12S-lipoxygenase (ALOX12): Round 2; Polyunsaturated fatty acid lipoxygenase ALOX12 (Homo sapiens), P18054; purified 12hLO, xylenol orange hydroperoxide absorbance; Potency, µM (top dose mostly 108 µM), inactives show at the top dose activity change, negative = inhibition, actives largely listed as inhibitors; actives 1.1% (n = 580,000); AID 1671190, 2021
Target sequence (P18054 whole entry, looked up): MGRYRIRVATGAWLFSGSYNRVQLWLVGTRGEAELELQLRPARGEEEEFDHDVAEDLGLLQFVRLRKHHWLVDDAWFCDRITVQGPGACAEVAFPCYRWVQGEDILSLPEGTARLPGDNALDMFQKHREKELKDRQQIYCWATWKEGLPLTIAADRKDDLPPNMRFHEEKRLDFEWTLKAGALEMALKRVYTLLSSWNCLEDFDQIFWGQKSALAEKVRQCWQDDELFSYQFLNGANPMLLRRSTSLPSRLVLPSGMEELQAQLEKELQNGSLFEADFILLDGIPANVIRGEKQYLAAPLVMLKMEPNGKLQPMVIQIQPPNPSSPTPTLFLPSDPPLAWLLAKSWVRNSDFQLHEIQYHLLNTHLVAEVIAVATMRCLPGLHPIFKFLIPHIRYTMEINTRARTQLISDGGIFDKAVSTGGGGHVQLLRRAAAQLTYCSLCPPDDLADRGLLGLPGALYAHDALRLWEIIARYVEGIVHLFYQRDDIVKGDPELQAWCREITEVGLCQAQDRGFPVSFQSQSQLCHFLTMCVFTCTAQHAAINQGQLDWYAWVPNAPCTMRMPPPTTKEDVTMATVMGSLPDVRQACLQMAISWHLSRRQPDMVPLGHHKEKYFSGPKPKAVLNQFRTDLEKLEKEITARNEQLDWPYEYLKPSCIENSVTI
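Hydroperoxide product was detected by ferrous iron/xylenol orange as the 573 to 405 nm absorbance ratio. Arachidonic acid at 40 uM (final) was turned over for 30 min at room temperature by 150 nM human 12hLO, pH 7.0 Hepes buffer, after 15 min compound preincubation.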
Active calls of the source: *; ? = inconclusive; · = not tested or not shown; ! = not confirmed by another sample; [ ] = dose if it differs, or a comment. The list is not random: actives were taken first. Their share in the collection is about 15%. Calls follow the shape of the dose curve; as a rule, active = well fitted curve in the direction sought with a large enough effect; inconclusive = small, poorly fitted or top-dose-only effect, or another doubt; inactive = no such curve, though single readings can be large; an effect the other way counts as inactive or inconclusive. % is scaled to controls: 0 for no effect and ±100 for the full control effect; potency is read from the fitted curve at half-maximal effect.

SMILES	RORgamma inh	TDP1 cell noCPT	TDP1 cell CPT	VP16 counter	ELG1 repair inh	12-LOX inh
COc1ccc(-c2cc(C(F)F)n3ncc(C(=O)Nc4cnn(Cc5ccccc5)c4)c3n2)cc1	9%	·	·	-1%	?	6%
O=C1C=CC(=Nc2ccc3c(c2)Cc2cc(F)ccc2-3)O1	·	7.3µM*	5.2µM*	·	·	?
COCC1CCCN(Cc2cn(-c3ccccc3F)nc2-c2cc(C)sc2C)C1 (configuration not stated)	-24%	18µM*	16µM*	-5%	4%	0%
Cc1cccc(Nc2nc(N)nc(N)c2S(=O)(=O)c2ccccc2)c1	·	·	·	·	·	-7%
Cc1cccc(CNC(=O)c2ccc(NC(=O)N3CCSc4ccccc43)cc2)c1	·	9.2µM*	16µM*	·	·	1%
O=C(NCCC1=CCCCC1)c1cc(S(=O)(=O)N2CCOCC2)ccc1F	·	?	13µM*	·	-3%	10%
CN(Cc1ccccc1)C(=O)c1[nH]cnc1C(=O)NCc1ccc(CNC(=O)OC(C)(C)C)cc1	·	13µM*	?	·	?	7%
CN1CC[C@]23c4ccccc4N[C@H]1[C@]21CCN(C)[C@H]3Nc2ccccc21	·	7%	0%	·	1%	-13%
COc1ccc(N(CC(C)C)S(=O)(=O)c2nnc(NC(=O)c3ccco3)s2)cc1	41%	21µM*!	?	2%	12%	24%
CN(Cc1ccccc1)Cc1nc2c(n1Cc1ccccc1)C(=O)N(CC1CC1)CCN2	·	·	·	·	·	87%[176 µM]
Cc1ccc(OCc2ccccc2C(=O)O)cc1	·	·	·	·	·	-3%
CCOC(=O)c1[nH]c(C)c(CCC(=O)NCc2cccc(C)c2)c1C	·	?	-21%	·	·	-13%
CCOc1ccc(-c2nc(N)ncc2Oc2ccc(OC)cc2)c(O)c1	?	2%	-5%	-2%	0%	16µM*
COc1cccc(Oc2coc3cc(OC(=O)c4ccco4)ccc3c2=O)c1	·	·	·	·	·	-4%
COCCC(=O)N1CCCCC1c1noc(COc2ccc(C)cc2)n1 (configuration not stated)	·	·	·	·	·	-6%
O=c1c(-c2cc(-c3ccc(F)cc3)nc3c2COc2ccc(Cl)cc2-3)coc2ccc(F)cc12	·	-4%	3%	·	·	-28%
Cc1cc(C)n(-c2nnc(SCC(=O)NC3CCCC3)c3ccccc23)n1	42%	-28%	-28%	-10%	16µM*	-14%
CC1(C(=O)NC(=S)N(CCC#N)Cc2cccnc2)CC1(Cl)Cl (configuration not stated)	1.4µM*	·	·	?	2%	·
CCN(CC)C(=O)c1sc(NC(=O)c2cccc([N+](=O)[O-])c2)c(C#N)c1C	37%	16µM*	21µM*	?	-18%	-26%
COc1cccc(/C=C(/C(=O)c2ccccc2)c2nc3ccccc3s2)c1	·	·	·	·	·	-32%
Cc1ccccc1NC(=S)/C(=C(\[O-])c1ccc(C)c([N+](=O)[O-])c1)[n+]1ccccc1	-12%[10 µM]	?	?	-4%	0%	-21%

Bioassay records (PubChem)
